G9a block = G9a (human) methyltransferase inhibition | Q96KQ7 | G9a H3K9 monomethylation, AlphaScreen, 2 h | Potency, µM (series often up to 102 µM), hits mostly inhibitors | 350,000 compounds, 8.8% hits | AID 504332; note: nearly all actives have a fitted effect of over 75% in size
Target sequence (Q96KQ7 913-1193 limits assumed): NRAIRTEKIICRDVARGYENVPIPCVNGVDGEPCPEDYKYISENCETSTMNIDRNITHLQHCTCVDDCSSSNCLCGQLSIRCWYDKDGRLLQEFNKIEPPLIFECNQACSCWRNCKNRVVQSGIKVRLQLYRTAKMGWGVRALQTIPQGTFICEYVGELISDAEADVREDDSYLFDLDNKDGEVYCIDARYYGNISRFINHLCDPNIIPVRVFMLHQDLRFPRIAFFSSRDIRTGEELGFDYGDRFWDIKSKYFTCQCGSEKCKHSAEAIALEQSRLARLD
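Using a bead-based AlphaScreen, monomethylated H3K9 product from 2 h room-temperature reactions (G9a 20 nM, peptide 500 nM, SAM 20 uM) was detected with 0.5 ug/mL rabbit anti-H3K9me1 antibody.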
HP1b chromo inh = inhibitors of HP1-beta chromodomain binding to methylated histone tails; P83916; AlphaScreen HP1-beta / biotin-H3K9me3 peptide binding; Potency, µM (titrated, usually from 114 µM), hits mostly inhibitors; 390,000 compounds, 0.56% hits; AID 540317; note: nearly all actives have a fitted effect of over 70% in size
Target sequence (P83916 whole entry, looked up): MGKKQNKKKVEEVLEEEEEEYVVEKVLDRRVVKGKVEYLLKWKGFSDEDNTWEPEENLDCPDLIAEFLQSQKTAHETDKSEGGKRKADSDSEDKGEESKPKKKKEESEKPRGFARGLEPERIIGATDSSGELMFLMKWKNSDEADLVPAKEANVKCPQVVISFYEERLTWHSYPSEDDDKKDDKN
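AlphaScreen: HP1-beta (50 nM) preformed 30 min with biotin-H3(1-18)K9me3 peptide (50 nM) in PBS pH 7.4, 0.01% Tween-20. Compound added for 30 min at RT, then streptavidin donor/nickel chelate acceptor beads (10 ug/mL) for 30 min.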
BAZ2B block = inhibitors of human BAZ2B bromodomain. AlphaScreen BAZ2B-H3K14Ac peptide displacement. 360,000 compounds, 4.4% hits. AID 504333. Q9UIF8. Potency, µM (series often up to 114 µM), usual class: inhibitors; note: nearly all actives have a fitted effect of over 60% in size
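AlphaScreen displacement: compounds (up to 110uM) incubated 30 min at room temperature with a preformed 50 nM BAZ2B/50 nM biotinylated H3K14Ac peptide complex in PBS pH 7.4 with Tween-20. Donor and acceptor beads at 10 ug/mL final added, 20 min light-protected before reading.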
CtBP-E1A blk = blocks the CtBP interaction with E1A; AlphaScreen GST-E1A/His-CtBP binding, 1536-well; active compounds read low; 340,000 compounds, 0.49% hits; activity change, % (no concentration beside the values); in the data active = activity change below about -65%; inconclusive = mostly about -30% to -63%
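Protein mix (5X: 125 nM each GST-E1A, His-CtBP) was incubated with pinned compound 2 h at 37 deg C in dark, in 50 mM Tris pH 8.0 buffer with 300 mM NaCl. Glutathione donor and nickel acceptor beads followed; AlphaScreen signal read after 1 h.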
Six1-Eya2 blk = Six1/Eya2 interaction inhibition; 360,000 compounds, 0.56% hits; activity change, % (test concentration not listed); AID 651725; AlphaScreen GST-Six1/His-Eya2 binding, biochemical; active compounds read low; in the data active = activity change below about -65%; inconclusive = mostly about -30% to -63%
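Six1/Eya2 binding was read as AlphaScreen signal after compounds were pinned into GST-Six1 plus His-tagged Eya2 (5X stock 250/500 nM) in pH 8.0 Tris/NaCl/TCEP buffer, beads added, then incubated 1 h, 37 C, dark.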
JMJD2A Tudor inh = JMJD2A Tudor domain (human) inhibition | AlphaScreen JMJD2A-Tudor / H3K4me3 peptide binding | Potency, µM (doses to about 114 µM), hits mostly inhibitors | 390,000 compounds, 4.4% hits | AID 504339; note: nearly all actives have a fitted effect of over 50% in size
Hits are given with their value; [ ] = remark or other dose. In the library only some 10% were active in any assay of this set; here they are far more common. Unless noted, calls come from the whole dose curve; as a rule, active = well fitted inhibition curve with a large enough effect; inconclusive = small, poorly fitted or top-dose-only effect; inactive = no such curve, though single readings can be large or run the other way.

For O=C(NCc1cccs1)c1ccc([N+](=O)[O-])cc1Cl the results were G9a block inactive, HP1b chromo inh inactive, BAZ2B block inactive, CtBP-E1A blk inactive, Six1-Eya2 blk inactive and JMJD2A Tudor inh inactive.
Screening N#Cc1cn(Cc2ccncc2)c(=O)[nH]c1=O returned G9a block inactive, HP1b chromo inh inactive, BAZ2B block inactive, CtBP-E1A blk inactive, Six1-Eya2 blk inactive and JMJD2A Tudor inh inactive.
Screening NCCCCC(N)c1cn([C@@H](CCC(=O)O)C(=O)N2CCNCC2)nn1 (some centres undefined) returned G9a block inactive[2.33 µM], HP1b chromo inh inactive, BAZ2B block inactive, CtBP-E1A blk inactive, Six1-Eya2 blk inactive and JMJD2A Tudor inh inactive.
Screening CCOC(=O)C1CCCN(CC(=O)c2ccc(F)cc2)C1 (centres undefined) returned G9a block inconclusive, HP1b chromo inh inconclusive, BAZ2B block 20µM, CtBP-E1A blk inactive, Six1-Eya2 blk inactive and JMJD2A Tudor inh 3.5µM.
Screening CCOC(=O)C1CCCN(Cc2ccc3c(c2)OCO3)C1 (centres undefined) returned G9a block 8.9µM, HP1b chromo inh 25µM, BAZ2B block 50µM, CtBP-E1A blk inactive, Six1-Eya2 blk inactive and JMJD2A Tudor inh 2.5µM.
Screening COC(=O)c1ccc2nc(NC(=O)CSCC(=O)OCC(=O)c3ccccc3)sc2c1 returned G9a block 7.9µM, HP1b chromo inh inactive, BAZ2B block inactive, CtBP-E1A blk inactive, Six1-Eya2 blk inactive and JMJD2A Tudor inh inconclusive.
Screening CCCOc1cccc(C(=O)N(Cc2ccc(C)o2)C2CCS(=O)(=O)C2)c1 (centres undefined) returned G9a block inactive, HP1b chromo inh inactive, BAZ2B block inactive and JMJD2A Tudor inh inactive.
For Cc1sc(-c2cc3ccccc3oc2=O)nc1-c1ccc(Cl)cc1 the results were G9a block inactive, HP1b chromo inh inactive, BAZ2B block inactive and JMJD2A Tudor inh inactive.
CCOCCCNCc1ccc(OCCC(C)C)c(OC)c1 was read as G9a block inconclusive, HP1b chromo inh inactive, BAZ2B block 56µM, CtBP-E1A blk inactive, Six1-Eya2 blk inactive and JMJD2A Tudor inh inconclusive.
Screening CN(Cc1ccccc1)C(=S)NC(=O)c1ccccc1 returned G9a block 50µM, HP1b chromo inh inactive, BAZ2B block inactive, CtBP-E1A blk inactive, Six1-Eya2 blk inactive and JMJD2A Tudor inh inactive.
Screening CN(C)CCCN(C(=O)c1ccco1)c1nc2ccc(Br)cc2s1 returned G9a block inconclusive, HP1b chromo inh inactive, CtBP-E1A blk inactive, Six1-Eya2 blk inactive and JMJD2A Tudor inh inactive.
For COc1ccc(C(=O)CSc2ncnc3nc[nH]c23)cc1 the results were G9a block inactive, HP1b chromo inh inactive, BAZ2B block inactive, CtBP-E1A blk inactive, Six1-Eya2 blk inactive and JMJD2A Tudor inh inactive.
`COc1ccc(Cc2c(-c3cccc(Cl)c3)nc3ccc(Cl)cn23)c(C)c1` gave CtBP-E1A blk inactive and Six1-Eya2 blk inactive.
COc1ccc(C(=O)c2sc(Nc3ccccc3)nc2N)cc1OC was read as G9a block 71µM, HP1b chromo inh inactive, BAZ2B block inactive, CtBP-E1A blk inactive, Six1-Eya2 blk inactive and JMJD2A Tudor inh inconclusive.
`O=C(NC(=S)Nc1ccc(Cc2ccncc2)cc1)c1ccccc1Cl` gave G9a block inactive, HP1b chromo inh inactive, BAZ2B block inactive, CtBP-E1A blk inactive, Six1-Eya2 blk inactive and JMJD2A Tudor inh inactive.
For O=C1CC(SC2=NCCS2)C(=O)N1c1ccc(Cl)cc1 (centres undefined) the results were G9a block inactive, HP1b chromo inh inactive, BAZ2B block inactive, CtBP-E1A blk inactive, Six1-Eya2 blk inactive and JMJD2A Tudor inh inactive.
For CCOc1ccccc1C1C(C#N)=C(N)SC(N)=C1C#N the results were G9a block inconclusive, HP1b chromo inh inactive, BAZ2B block inactive, CtBP-E1A blk inactive, Six1-Eya2 blk inactive and JMJD2A Tudor inh 79.4µM.
For CCOc1ccccc1N(CC)C(=O)c1cc2c(=O)n(CC)c3ccccc3c2s1 the results were G9a block inactive, HP1b chromo inh inactive, BAZ2B block inactive and JMJD2A Tudor inh inactive.
`COc1ccc(Cc2nnc(NC(=O)c3c(-c4ccccc4)noc3C)s2)cc1` gave G9a block inconclusive, HP1b chromo inh inactive, BAZ2B block inconclusive, CtBP-E1A blk inactive, Six1-Eya2 blk inactive and JMJD2A Tudor inh inactive.
